Test results reported in PubChem BioAssay (EPA / NIEHS).
Where “and” joins values, the source holds several entries; their conditions need not be identical. Identical values can stand only once. Results filed as inconclusive are left out. A structure can be active in one record and inactive in another. Calls of active or inactive are those of the source. The calls were made as follows, unless noted: active = hit-call score of the fitted dose curve at least 0.9, where 1 is the maximum; inactive = score below 0.9.

How the values were obtained:
[1] = TOX21_p53_BLA_p2_viability: Viability Assessment in the Tox21 HCT-116 p53 Agonism Beta-lactamase Assay, Phase 2 (AID 2283591; active = hit-call score of the fitted dose curve at least 0.9, where 1 is the maximum;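 also: compound exposure lasted 16 h at 37 °C; actives lower the ATP signal meaning cytotoxicity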)
Outline: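 Cytotoxicity readout: CellTiter-Glo ATP luminescence, 30 min at room temperature, after the beta-lactamase read. Cells were HCT116 exposed 16 h at 37C to compounds pin-transferred at 217-fold dilution from DMSO stocks.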

[2] = target: Cellular tumor antigen p53 (Homo sapiens) (UniProt P04637); assay: TOX21_p53_BLA_p2_ratio: Tox21 HCT-116 p53 Agonism Beta-lactamase Assay, Ratio, Phase 2 (AID 2283592; active = hit-call score of the fitted dose curve at least 0.9, where 1 is the maximum)
Chain of Cellular tumor antigen p53 (Homo sapiens) (P04637 whole entry, looked up): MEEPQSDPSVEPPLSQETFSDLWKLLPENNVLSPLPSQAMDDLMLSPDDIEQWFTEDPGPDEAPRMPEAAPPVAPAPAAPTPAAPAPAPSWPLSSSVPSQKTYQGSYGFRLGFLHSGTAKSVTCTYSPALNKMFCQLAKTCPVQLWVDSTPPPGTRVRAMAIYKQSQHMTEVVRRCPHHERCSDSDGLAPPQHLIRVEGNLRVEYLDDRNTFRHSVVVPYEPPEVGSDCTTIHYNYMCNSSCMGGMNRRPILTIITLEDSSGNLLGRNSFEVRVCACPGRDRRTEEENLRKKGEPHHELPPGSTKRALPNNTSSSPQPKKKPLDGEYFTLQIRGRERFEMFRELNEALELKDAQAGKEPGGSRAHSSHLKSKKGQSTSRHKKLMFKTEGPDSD
Outline: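 In this cell-based reporter format, HCT116 cells were dosed with chemicals delivered from DMSO by 217-fold dilution and incubated 16 h at 37C. Emission at 460 and 530 nm after 2 h CCF4-AM loading provided the ratio, fitted upward versus DMSO.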

[3] = TOX21_p53_BLA_p3_viability: Viability Assessment in the Tox21 HCT-116 p53 Agonism Beta-lactamase Assay, Phase 3 (AID 2283593; active = hit-call score of the fitted dose curve at least 0.9, where 1 is the maximum;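 also: cells exposed to compound for 16 h before reading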)
Outline: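 Cellular ATP was quantified by CellTiter-Glo luminescence, read after 30 min at room temperature. Beforehand, HCT116 cells (4000/well) received compound 5 h post-seeding, 217-fold diluted from DMSO, then incubated 16 h at 37C.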

[4] = target: Cellular tumor antigen p53 (Homo sapiens) (UniProt P04637); assay: TOX21_p53_BLA_p3_ratio: Tox21 HCT-116 p53 Agonism Beta-lactamase Assay, Ratio, Phase 3 (AID 2283596; active = hit-call score of the fitted dose curve at least 0.9, where 1 is the maximum)
Outline: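 HCT116 p53-bla cells (4000/well) given compound in DMSO (217-fold dilution) after 5 h, incubated 16 h at 37C. CCF4-AM substrate 2 h at room temperature; 460/530 nm emission ratio, gain fitted against DMSO.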

[5] = target: Cellular tumor antigen p53 (Homo sapiens) (UniProt P04637); assay: TOX21_p53_BLA_p5_ratio: Tox21 HCT-116 p53 Agonism Beta-lactamase Assay, Ratio, Phase 5 (AID 2283599; active = hit-call score of the fitted dose curve at least 0.9, where 1 is the maximum)
Outline: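 Beta-lactamase reporter ratio (blue 460 nm over green 530 nm, 405 nm excitation) after 2 h CCF4-AM loading, in HCT-116 cells exposed 16 h at 37 C to compounds pinned at 217-fold dilution. Increases relative to DMSO baseline scored.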

[6] = TOX21_p53_BLA_p5_viability: Viability Assessment in the Tox21 HCT-116 p53 Agonism Beta-lactamase Assay, Phase 5 (AID 2283600; active = hit-call score of the fitted dose curve at least 0.9, where 1 is the maximum)
Outline: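 Compounds, pinned from DMSO at 217-fold dilution, were left on the cells for 16 h. The viability endpoint was ATP content measured by CellTiter-Glo luminescence, where falling signal reflects cytotoxicity.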

[7] = CCTE_Shafer_MEA_dev_firing_rate_mean: CCTE's Neural Network Formation Assay for Mean Firing Rate, Shafer Lab (AID 2284031)
Outline: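 Primary rat cortical neurons on 48-well MEA plates, exposed from plating day 0 with dosing renewed on DIV 5 and 9. Mean well firing rate over active electrodes, recorded days 5, 7, 9, 12, summarised as trapezoidal AUC.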

[8] = CCTE_Shafer_MEA_dev_per_burst_spike_percent: CCTE's Neural Network Formation Assay for Percent of Spikes in a Burst, Shafer Lab (AID 2284032);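 as to AC50: fitted as a decrease in burst spike percentage below DMSO baseline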
Outline: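 Rat primary cortical neurons on 16-electrode MEA wells, dosed from plating day 0 for 12 days with renewal on DIV 5 and 9; spikes-in-bursts percentage averaged over bursting electrodes, collapsed as AUC across days 5, 7, 9, 12; loss direction versus DMSO.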

[9] = CCTE_Shafer_MEA_dev_active_electrodes_number: CCTE's Neural Network Formation Assay for Number of Active Electrodes, Shafer Lab (AID 2284040; active = hit-call score of the fitted dose curve at least 0.9, where 1 is the maximum;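 also: potency for loss of active electrodes versus DMSO so lower counts are hits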)
Outline: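 Primary rat cortical neurons on 16-electrode MEA wells, exposed from day 0 through day 12 with compound renewed at DIV 5 and 9 feeds. Active electrodes (mean firing ≥5 spikes/min) counted at DIV 5, 7, 9, 12; trapezoidal AUC across days, loss-of-signal versus DMSO.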

[10] = CCTE_Shafer_MEA_dev_burst_rate: CCTE's Neural Network Formation Assay for Burst Rate, Shafer Lab (AID 2284042)
Outline: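 Rat primary cortical cultures on PEI/laminin MEA; compound from plating, re-dosed at DIV 5, 9 media change. Single-electrode bursts/recording length, well mean of active electrodes; AUC over DIV 5–12 recordings; loss-of-signal vs DMSO.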

[11] = CCTE_Shafer_MEA_dev_bursting_electrodes_number: CCTE's Neural Network Formation Assay for Number of Bursting Electrodes, Shafer Lab (AID 2284043; active = hit-call score of the fitted dose curve at least 0.9, where 1 is the maximum;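 also: potency is for loss of bursting electrodes relative to DMSO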)
Outline: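 Read-out is the per-well number of electrodes bursting at least once every 2 minutes, recorded on days 5, 7, 9 and 12 and collapsed by trapezoidal area under the curve. Cultures were primary rat cortical neurons on MEA plates, treated continuously from plating.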

[12] = CCTE_Shafer_MEA_dev_per_burst_interspike_interval: CCTE's Neural Network Formation Assay for Burst Interspike Interval, Shafer Lab (AID 2284044)
Outline: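 Readout is the average time between spikes inside single-electrode bursts, taken as a well mean across bursting electrodes. Cortical neurons from rat developed networks on MEA plates under continuous 12-day exposure; recordings on days 5, 7, 9 and 12 were integrated by trapezoidal AUC.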

[13] = CCTE_Shafer_MEA_dev_interburst_interval_mean: CCTE's Neural Network Formation Assay for Mean Interburst Interval, Shafer Lab (AID 2284046);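 also: well-mean interburst interval of bursting electrodes as AUC over four recording days; curve fitted for decrease in interburst interval relative to DMSO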
Outline: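 Rat cortical neurons, 1.5 x 10^5 cells/well, 48-well MEA; compound from day 0 through DIV 12, media and treatment renewed DIV 5/9. Recordings DIV 5, 7, 9, 12; well-mean interburst interval → trapezoidal AUC, loss direction vs DMSO.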

[14] = CCTE_Shafer_MEA_dev_network_spike_number: CCTE's Neural Network Formation Assay for Number of Network Spikes, Shafer Lab (AID 2284048)
Outline: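 Developing networks of primary rat cortical neurons are treated over 12 days starting at plating, with media and compound fully replaced on DIV 5 and 9. Network spike counts from four recording days are integrated as trapezoidal AUC.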

[15] = CCTE_Shafer_MEA_dev_network_spike_peak: CCTE's Neural Network Formation Assay for Mean Number of Electrodes in Network Spike, Shafer Lab (AID 2284049);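 also: fitted for loss of signal meaning fewer electrodes in network spikes than DMSO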
Outline: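 Rat cortical primary culture, 1.5 x 10^5 cells/well, 48-well MEA (16 electrodes/well). Dosing day 0 through DIV 12, full media/compound exchange DIV 5, 9. AxIS adaptive spike detection; AUC over days 5/7/9/12; loss-of-signal vs DMSO.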

[16] = CCTE_Shafer_MEA_dev_spike_duration_mean: CCTE's Neural Network Formation Assay for Mean Spike Duration, Shafer Lab (AID 2284051);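 also: mean network spike duration pooled as area under curve over DIV 5 to 12 recordings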;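 as to AC50: potency for a decrease in mean network spike duration versus DMSO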
Outline: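 Rat cortical primary cultures, 48-well MEA (16 electrodes/well); compound from plating, renewed DIV 5, 9. Network spike duration (AxIS adaptive detector) recorded DIV 5/7/9/12, combined as trapezoidal AUC; loss direction vs DMSO.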

[17] = CCTE_Shafer_MEA_dev_network_spike_duration_std: CCTE's Neural Network Formation Assay for Standard Deviation of Network Spike Duration, Shafer Lab (AID 2284052);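 also: area under curve of spike duration SD across recording days 5 to 12; hits are decreases in network spike duration SD versus DMSO vehicle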
Outline: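 Rat cortical cultures, 1.5 x 10^5 cells/well, exposed continuously from plating to DIV 12 with media/compound renewal at DIV 5, 9. Spontaneous activity recorded DIV 5/7/9/12, AxIS adaptive spike detector; AUC across days; negative direction vs DMSO.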

[18] = CCTE_Shafer_MEA_dev_per_network_spike_spike_number_mean: CCTE's Neural Network Formation Assay for Mean Number of Spikes in a Network Spike, Shafer Lab (AID 2284053);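 also: fitted as decrease in spikes per network spike relative to DMSO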
Outline: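 Rat cortical primary cultures on 48-well MEA; compound from day 0, re-dosed with full media change DIV 5, 9. Recorded DIV 5, 7, 9, 12; spikes in 0.05 s window at network-spike peak ÷ total network spikes; AUC; loss vs DMSO.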

[19] = UKN5_HCS_SBAD2_cell_viability: Viability Assessment in the University of Konstanz (UKN) Leist Lab Neurite Outgrowth Assay in human iPSC-derived immature Dorsal Root Ganglia Neurons (UKN5) (AID 2284056)
Outline: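 iPSC-derived immature peripheral neurons (SBAD2) seeded on Matrigel with CHIR99021, SU5402 and DAPT, dosed 1 h later for 24 h. Viability from Hoechst H-33342 and calcein-AM live staining, high-content imaging; bidirectional fit versus DMSO.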

[20] = CCTE_Shafer_MEA_dev_LDH: CCTE's Lactate Dehydrogenase Assay for Cytotoxicity in the Neural Network Formation Assay, Shafer Lab (AID 2284068; active = hit-call score of the fitted dose curve at least 0.9, where 1 is the maximum;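 also: exposure for twelve days from plating with re-dosing on DIV 5 and 9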)
Outline: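 Rat cortical primary neurons, MEA culture; dosing day 0–12, full medium plus compound exchange DIV 5, 9. Read-out: LDH enzyme activity, spectrophotometric. DMSO = negative control/baseline; signal loss → cytotoxicity.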

[21] = UKN5_HCS_SBAD2_neurite_outgrowth: University of Konstanz (UKN) Leist Lab Neurite Outgrowth Assay in human iPSC-derived immature Dorsal Root Ganglia Neurons (UKN5) (AID 2284070); conditions: actives raise or lower the signal
Outline: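 SBAD2 iPSC-derived immature peripheral neurons on Matrigel, 100.000 cells/cm2, medium with CHIR99021 (1.5 uM), SU5402 (5 uM), DAPT (5 uM); compound added 1 h post-seeding for 24 h. Calcein-AM neurite area by high-content imaging; Hoechst H-33342 viability; bidirectional fit vs DMSO.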

[22] = CCTE_Shafer_MEA_dev_AB: CCTE's Alamar Blue Assay for Cytotoxicity in the Neural Network Formation Assay, Shafer Lab (AID 2284083; active = hit-call score of the fitted dose curve at least 0.9, where 1 is the maximum;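 also: resazurin reduction fluorescence as viability of cultured neurons; twelve days of exposure from plating with re-dosing on DIV 5 and 9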)
Outline: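 Rat cortical primary cultures, 1.5 x 10^5 cells/well on MEA; continuous compound exposure over 12 days of network development, re-dosed with full medium change DIV 5 and 9. Alamar Blue fluorescence; loss of signal = cytotoxicity vs DMSO baseline.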

[23] = CCTE_Shafer_MEA_dev_mutual_information_norm: CCTE's Neural Network Formation Assay for Mutual Information Normalization, Shafer Lab (AID 2284091);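 also: mutual information between electrodes summarised as area under curve across four recording days; potency is for a decrease in mutual information relative to DMSO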
Outline: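 Developing rat cortical networks on 16-electrode MEA wells are treated throughout formation (DIV 0–12). Shared electrode information is recorded four times, converted to area-under-curve, and fitted for decreases against DMSO vehicle.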

[24] = CCTE_Shafer_MEA_dev_correlation_coefficient_mean: CCTE's Neural Network Formation Assay for Mean Correlation Coefficient, Shafer Lab (AID 2284093);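 also: well mean pairwise spike train correlation integrated as AUC over recording days 5 to 12; potency fitted for loss of correlation relative to DMSO vehicle wells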
Outline: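 Rat cortical cultures, 1.5 x 10^5 cells/well, dosed from day 0 for 12 days. Spontaneous spikes recorded DIV 5/7/9/12; electrode-pair correlation coefficients averaged, AUC taken. Fit in loss direction vs DMSO.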

[25] = UKN2_HCS_IMR90_neural_migration: University of Konstanz (UKN) Leist Lab Neural Crest Cell Migration Assay in human induced IMR90 Pluripotent Stem Cells (UKN2) (AID 2284204); conditions: actives raise or lower the signal
Outline: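 Migration of human IMR90-derived neural crest cells into a stopper-defined gap is imaged after 24 h chemical treatment. Activity is fitted bidirectionally relative to DMSO.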

[26] = UKN4_HCS_LUHMES_neurite_outgrowth: University of Konstanz (UKN) Leist Lab Neurite Outgrowth Assay in human LUHMES cells (UKN4) (AID 2284206); conditions: actives raise or lower the signal
Outline: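 Human LUHMES neuronal precursors, differentiated 2 days then replated without cAMP and GDNF, exposed to compounds for 24 h. Neurite area imaged by high-content microscopy after calcein-AM live staining; Hoechst H-33342 for viability; bidirectional fit versus DMSO.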

[27] = IUF_NPC1b_proliferation_BrdU_72hr: Leibniz Research Institute for Environmental Medicine (IUF) 72-hour Neural Progenitor Cell Bromodeoxyuridine (BrdU) Proliferation Assay (NPC1b) (AID 2284207)
Outline: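 Proliferation of primary human neural progenitor cells: 72 h compound treatment at 37C, 5% CO2, pH 7.2-7.6, in EGF/FGF-containing medium. Readout is BrdU uptake (last 16 h) by chemiluminescent ELISA, normalised to DMSO.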

Brc1ccc(Oc2ccc(Br)cc2Br)c(Br)c1
outcome [1]: inactive | outcome [2]: inactive | outcome [3]: inactive | outcome [4]: inactive | outcome [5]: inactive | outcome [6]: inactive | outcome [7]: inactive | AC50 [8]: 14.2 µM (active) | outcome [8]: inactive | AC50 [9]: 19.8 nM (active) and 10 µM (active) | outcome [10]: inactive | AC50 [11]: 22.5 nM (active) and 8.36 µM (active) | outcome [12]: inactive | outcome [13]: inactive | outcome [14]: inactive | AC50 [15]: 13.2 nM (active) and 10 µM (active) | AC50 [16]: 15 µM (active) | outcome [16]: inactive | outcome [17]: inactive | AC50 [18]: 25.4 nM (active) and 4 µM (active) | outcome [19]: inactive | AC50 [20]: 12.3 µM (active) | outcome [20]: inactive | outcome [21]: inactive | AC50 [22]: 8.31 µM (active) | outcome [22]: inactive | AC50 [23]: 13.4 nM (active) and 1.98 µM (active) | AC50 [24]: 92.3 nM (active) and 4.26 µM (active) | outcome [25]: inactive | AC50 [26]: 21.8 µM (active) | outcome [27]: inactive
